Assay outcomes from PubChem BioAssay.
D1 antagonist = blocks dopamine activation of the human D1 receptor; P21728; HEK293 TREx D1 cells, calcium flux, dopamine EC80; hits give low values; activity change, negative = inhibition, % at 10 µM; hit rate 3.2% among 360,000; in the data active = activity change below about -30%; note: % is set by controls: 0 for no effect and ±100 for the full control effect
Target sequence (P21728 whole entry, looked up): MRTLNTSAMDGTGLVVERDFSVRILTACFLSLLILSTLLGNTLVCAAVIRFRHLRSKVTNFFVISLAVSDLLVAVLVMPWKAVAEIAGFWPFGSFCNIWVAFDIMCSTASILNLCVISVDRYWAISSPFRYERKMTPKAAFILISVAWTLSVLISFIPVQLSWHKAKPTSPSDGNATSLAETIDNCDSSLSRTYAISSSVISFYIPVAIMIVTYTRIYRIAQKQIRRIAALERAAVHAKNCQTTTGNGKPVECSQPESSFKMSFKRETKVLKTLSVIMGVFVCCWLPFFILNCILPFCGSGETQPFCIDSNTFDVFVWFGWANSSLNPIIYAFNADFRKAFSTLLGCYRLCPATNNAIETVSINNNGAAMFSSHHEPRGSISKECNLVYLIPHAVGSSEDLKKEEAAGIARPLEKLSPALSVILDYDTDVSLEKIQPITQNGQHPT
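Tetracycline-induced HEK293 T-REx cells with force-coupled D1 receptor were loaded with a no-wash calcium dye. Compound was added after a 10 s baseline and read kinetically for 180 s; EC80 dopamine was then added and calcium flux followed another 180 s.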
D1 potentiator = human D1 dopamine receptor positive modulation; AID 504651; P21728; hit rate 0.036% among 360,000; potentiation, % at 10 µM; HEK293 TREx D1 cells, calcium flux, dopamine EC20 potentiation; in the data active = potentiation above about 30%; note: 0% is about no effect
DRD3 agonist = agonists of human D3 dopamine receptor | P35462 | D3R DiscoveRx beta-arrestin cells, luminescence, 90 min | max activation, % | hit rate 0.58% among 410,000 | AID 652048; in the data active = max activation above about 30%; note: 0% is about no effect
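Agonist-mode cell screen: cells plated at 1500/well and incubated overnight at 37 °C, then exposed to library compounds for 90 min at 37 °C. Detection reagent was added for 30–60 min at room temperature, and luminescence was read.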
D3 antag = D3 dopamine receptor (human) antagonism; D3R cells, DiscoveRx beta-arrestin luminescence, antagonist mode; hits give low values; max response, negative = inhibition, %; hit rate 2.5% among 360,000; in the data active = max response below about -50%; inconclusive = no clear call, values can overlap the other calls; note: % is set by controls: 0 for no effect and ±100 for the full control effect
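Cells expressing the human receptor were seeded at 1500 cells/well, incubated overnight at 37 degrees C in 5% CO2, then exposed to library compounds with dopamine controls for 90 minutes at 37 degrees C before luminescent detection.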
D1 ag = activates the human D1 dopamine receptor | activation, % at 2 µM | HEK293 T-REx D1 cells, calcium flux, agonist mode | hit rate 1% among 360,000 | AID 504660 | P21728; in the data active = activation above about 30%; note: 0% is about no effect
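Agonism was scored from calcium flux recorded over 180 s (1 read/s) after pintool compound addition, following a 10-cycle baseline. Cells were inducible force-coupled HEK293 TREx D1, plated overnight at 30 C and loaded with no-wash calcium dye.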
The depositor's hits bear a star; ! = a repeat was not active. Rows were chosen to be rich in hits. Some 6.1% of all compounds tested hit in one or more screens of this group.

How did Cc1cccc(OC2CCN(Cc3c(C(=O)N4CCCC4)nc4ccccn34)CC2)c1 do in these assays?
D1 antagonist: -44*; D1 potentiator: -1; DRD3 agonist: -10; D3 antag: 3; D1 ag: 7

What do the screens show for `CCCOC(=O)Cn1cnc2scc(-c3ccc(OC)cc3)c2c1=O`?
D1 antagonist: 0; D1 potentiator: 2; DRD3 agonist: 1; D3 antag: 5; D1 ag: 4

What do the screens show for `COc1ccc(CN(C)CC2CCCN(CCc3ccc(F)cc3)C2)cc1OC` (centres undefined)?
D1 antagonist: -4; D1 potentiator: -6; DRD3 agonist: -13; D3 antag: -14; D1 ag: 2

What do the screens show for `Cc1cccc(C)c1NC(=O)C1c2ccccc2OCC(=O)N1CCc1ccccc1` (centres undefined)?
DRD3 agonist: -2; D3 antag: 0

How did COc1ccc(-c2cc(C)no2)cc1S(=O)(=O)NCc1cccs1 do in these assays?
D1 antagonist: -13; D1 potentiator: -2; DRD3 agonist: -9; D1 ag: 2

How did Cc1sc(NC(=O)CSc2nnnn2C2CCCCC2)c(C#N)c1C do in these assays?
D1 antagonist: -34*; D1 potentiator: -2; DRD3 agonist: 3; D3 antag: -1; D1 ag: 4

How did COc1ccc(OC)c(N=c2oc3cc(O)ccc3cc2C(N)=O)c1 do in these assays?
D1 antagonist: -36*; D1 potentiator: -12; DRD3 agonist: 0; D3 antag: inconclusive; D1 ag: 0

What do the screens show for `CCCNC(=O)C1(C)CCCN(Cc2ccc3c(c2)OCO3)C1` (centres undefined)?
DRD3 agonist: -11; D3 antag: -55*

Results for O=C(O)C(Oc1ccc(Cl)cc1)c1ccc(Cl)cc1 (centres undefined) ?
DRD3 agonist: 9; D3 antag: 2

How did CCn1c(CC(=O)Nc2ccccc2)nnc1SCc1nc2ccccc2c(=O)[nH]1 do in these assays?
D1 antagonist: 13; D1 potentiator: -4; DRD3 agonist: -10; D3 antag: -30; D1 ag: 1

What do the screens show for `COc1cc(/C=N/NC(=O)c2cc(-c3cccc(OC(C)C)c3)nc3ccccc23)ccc1O`?
DRD3 agonist: 73*; D3 antag: 62

What do the screens show for `COc1cccc(NC(=O)C2(C)CCCN2C(=O)C(C)C)c1OC` (centres undefined)?
DRD3 agonist: 75*; D3 antag: 7

Results for COc1ccc(CCNC(=O)CCc2c(C)nc3cc(-c4ccccc4)nn3c2C)cc1OC ?
D1 antagonist: -8; D1 potentiator: -5; DRD3 agonist: 3; D1 ag: 5

Results for Nc1cccc(-c2cn3cccnc3n2)c1 ?
D1 antagonist: -30*; D1 potentiator: 5; DRD3 agonist: -2; D3 antag: 1; D1 ag: 4

Results for O=C(COC(=O)c1cc(=O)[nH]c2ccccc12)Nc1cccc(S(=O)(=O)N2CCOCC2)c1 ?
D1 antagonist: -9; D1 potentiator: -12; DRD3 agonist: -4; D3 antag: -11; D1 ag: 4

What do the screens show for `O=C(NCCN1CCCCC1)c1ccc(Cn2c(SCc3ccc(F)cc3)nc3cccnc32)cc1`?
D1 antagonist: -32*; D1 potentiator: 0; DRD3 agonist: -9; D1 ag: 0

What do the screens show for `Cc1ccc(S(=O)(=O)N2CCCCC2)cc1NC(=O)Cn1ccsc1=N`?
D1 antagonist: -39*; D1 potentiator: -8; DRD3 agonist: -4; D3 antag: -15; D1 ag: 3

Results for CCOc1cc(-c2nnc(SCC(=O)Nc3ccc(F)c(F)c3)nc2-c2ccc(OC)c(OCC)c2)ccc1OC ?
D1 antagonist: 21; D1 potentiator: -1; DRD3 agonist: 5; D1 ag: -2

What do the screens show for `COC(=O)c1c(C(=O)OC)c2ccccn2c1C(=O)c1ccc([N+](=O)[O-])cc1`?
D1 antagonist: -2; D1 potentiator: 0; DRD3 agonist: -9; D3 antag: 17; D1 ag: 1

What do the screens show for `CN(C)c1ccc(S(=O)(=O)N2CCC(Cc3ccccc3)CC2)cn1`?
DRD3 agonist: -5; D3 antag: 11

What do the screens show for `O=C(CSc1cccc[n+]1[O-])Nc1cc(Cl)ccc1[N+](=O)[O-]`?
DRD3 agonist: 2; D3 antag: 22

How did CCCNC(=S)NC1CC2CCCC(C1)N2Cc1ccc(F)cc1 (centres undefined) do in these assays?
D1 antagonist: -7; D1 potentiator: -3; DRD3 agonist: -19; D3 antag: -101*; D1 ag: 7

What do the screens show for `Cc1ccc(CSc2oc(-c3ccco3)nc2S(=O)(=O)c2ccc(Br)cc2)cc1`?
D1 antagonist: -35*; D1 potentiator: 0; DRD3 agonist: -10; D1 ag: 15

How did CC(C)N1CCc2c(sc(NC(=O)c3ccc(S(=O)(=O)N4CCc5ccccc54)cc3)c2C(N)=O)C1 do in these assays?
D1 antagonist: 6; D1 potentiator: -3; DRD3 agonist: -6; D3 antag: -27; D1 ag: 32*

Results for Cc1sc(NC(=O)C2CCCCC2C(=O)O)c(C(N)=O)c1-c1ccccc1 (centres undefined) ?
D1 antagonist: 8; D1 potentiator: 4; DRD3 agonist: -5; D3 antag: -13; D1 ag: 3

How did CCOC(=O)C1=C(CS(=O)(=O)c2ccc(C)c(C)c2)NC(=O)NC1c1ccccc1OCC (centres undefined) do in these assays?
D1 antagonist: 7; D1 potentiator: 4; DRD3 agonist: -7; D1 ag: 0

How did Cc1cc2c(s1)c1cnn(Cc3cc(F)c(F)c(F)c3)c(=O)c1n2C do in these assays?
D1 antagonist: -9; D1 potentiator: 4; D1 ag: 1

Results for CC(C)c1nnc(NC(=O)C2CCN(S(=O)(=O)c3ccc(-n4cnnn4)cc3)CC2)s1 ?
D1 antagonist: 1; D1 potentiator: 15; DRD3 agonist: 2; D3 antag: 4; D1 ag: 6

Results for COc1cnc(-c2ccccn2)nc1Sc1ccc(Cl)cc1 ?
D1 antagonist: 8; D1 potentiator: 7; DRD3 agonist: -2; D3 antag: -99*; D1 ag: 1

What do the screens show for `CCOC(=O)c1ccc(NC(=O)CSc2nc(-c3cccs3)cc(C(F)(F)F)c2C#N)cc1`?
D1 antagonist: -8; D1 potentiator: -1; DRD3 agonist: 9; D1 ag: 50*
